38 molecules from PubChem BioAssay (Tox21) can be followed below.

Records with an inconclusive call do not appear. Entries that show only a call come without a potency. Calls of active or inactive are those of the source. Calls come from the whole dose curve; as a rule, active = well fitted curve in the direction sought with a large enough effect in the repeat runs; inconclusive = weak or mixed curves; inactive = no such curve, though single readings can be large; an effect the other way counts as inactive or inconclusive.

One assay in a line: A CellTox Green Cytotoxicity Assay to monitor cytotoxicity in HEK293 cells - 8 hour (AID 1224884). Note: nearly all actives have a fitted effect of over 35% in size. The conditions noted are these: CellTox Green fluorescence; series mostly up to 76.8 µM. Summed up:
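Nonlytic real-time cytotoxicity: HEK293 + CellTox Green reagent plated, 5 h preincubation, pintool compound addition (23 nL in DMSO), 37 C for 40 h, fluorescence measured at successive time points.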
For the molecule `O=C(O)CCCCCCCCCC(=O)O`, the Potency entry is “inactive”.

`Cc1ccccc1C#N`: the Potency result is “inactive”.

Turning to `CC(=O)SCC(CC(=O)c1ccc(C)cc1)C(=O)O` (stereo unspecified), the Potency result is “inactive”.

On to `NCC1CCC(C(=O)Oc2ccc(CCC(=O)O)cc2)CC1` (stereo unspecified), for which the Potency entry was “inactive”.

On to `CCN1CCN(C(=O)N[C@@H](C(=O)N[C@@H]2C(=O)N3[C@@H]2SC(C)(C)[C@H]3C(=O)O)c2ccccc2)C(=O)C1=O`, for which the Potency result is “inactive”.

On to `COc1cc(S(N)(=O)=O)cc(C(=O)O)c1OC`, for which the Potency result is “inactive”.

For `C/C(=N\O)c1ccc(OCC(=O)N2CCCCC2)cc1`, the Potency entry is “inactive”.

As to `CC(C)(C)C(=O)CC(=O)C(C)(C)C`, the Potency result is “inactive”.

Take `CC(=O)Oc1ccc(C(C)=O)cc1`: the Potency result was “inactive”.

In the case of `NC[C@H]1O[C@H](O[C@H]2[C@H](O)[C@@H](O[C@H]3O[C@H](CO)[C@@H](O)[C@H](N)[C@H]3O)[C@H](N)C[C@@H]2N)[C@H](N)[C@@H](O)[C@@H]1O`, the cytotoxicity increase is 1.34% [at 15.8 µM] (inactive).

Consider `CCCc1ncc(C(=O)O)s1`, for which the Potency result was “inactive”.

For `CCCCC(CC)CCC(CC(C)C)OS(=O)(=O)O` (stereo unspecified), the Potency result is “inactive”.

On to `O=C[C@@H](O)[C@H](O)[C@H](O)CO`, for which the Potency entry is “inactive”.

As to `COC(C)(C)CC(C)=O`, the Potency entry was “inactive”.

Take `CC(C)(O)CCCC1=CCC(C=O)CC1` (stereo unspecified): the Potency entry was “inactive”.

As for `O=S(=O)(O)c1ccc(Cl)cc1`, the Potency entry is “inactive”.

With `CC(C)(C)OC=O`, the Potency result was “inactive”.

As to `BrCCOc1ccccc1`, the Potency result is “inactive”.

`CN(C)CCc1c[nH]c2ccc(C[C@H]3COC(=O)N3)cc12`: the Potency result was “inactive”.

Regarding `CCCCCCCCCCCCCCCC(=O)OC`, the cytotoxicity increase is -3.06% [at 15.8 µM] (inactive).

`CC(C)CC(O)Cc1ccccc1` (stereo unspecified): the Potency result was “inactive”.

For `CCCCCCC(O)CO` (stereo unspecified), the Potency result is “inactive”.

Consider `CN1C(CCl)Nc2cc(Cl)c(S(N)(=O)=O)cc2S1(=O)=O` (stereo unspecified), for which the Potency entry was “inactive”.

With `CCCCNCC`, the Potency entry is “inactive”.

For the molecule `CO/N=C(\C(=O)O)c1csc(NC(=O)CCl)n1`, the Potency result was “inactive”.

On to `O=C(CCBr)N1CCN(C(=O)CCBr)CC1`, for which the Potency entry is “inactive”.

Turning to `C[C@H]1COc2c(C3(N)CC3)c(F)cc3c(=O)c(C(=O)O)cn1c23`, the Potency result is “inactive”.

For `O=C(O)Cc1c(Cl)ccc(Cl)c1Cl`, the Potency result was “inactive”.

For `Cc1ccc(NC(N)=O)cc1`, the Potency entry was “inactive”.

With `COC(=O)c1c(C)cc(O)c(C)c1O`, the Potency entry was “inactive”.

`CN1CCN(C(=O)C2CCCCC2)CC1`: the Potency entry is “inactive”.

In the case of `Cc1nnc(C(=O)NC(C)(C)c2nc(C(=O)NCc3ccc(F)cc3)c(O)c(=O)n2C)o1`, the Potency entry was “inactive”.

With `COC(=O)C(c1ccccc1Cl)N1CCc2sccc2C1` (stereo unspecified), the Potency entry was “inactive”.

For the molecule `C=CC(=O)OCCOCCOCC`, the Potency result was “inactive”.

As to `CN(C)c1ccncc1`, the Potency entry is “inactive”.

On to `CCCOc1ccc(C(=O)OCCN(CC)CC)cc1N`, for which the Potency entry was “inactive”.

On to `COCCCOc1cc(C[C@@H](C[C@H](N)[C@@H](O)C[C@H](C(=O)NCC(C)(C)C(N)=O)C(C)C)C(C)C)ccc1OC`, for which the Potency entry was “inactive”.

Take `O=C1c2ccccc2C(=O)N1CO`: the Potency result is “inactive”.

A short description of another assay: qHTS RealTime-Glo MT Cell Viability Assay in HepG2 cells - 16 hour (AID 1224885). Note: nearly all actives have a fitted effect of over 50% in size. The conditions noted are these: RealTime-Glo luminescence; series mostly up to 76.8 µM. Summed up:
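HepG2 cells were seeded at 600 cells/well together with NanoLuc luciferase and a cell-permeant prosubstrate, preincubated 5 h at 37 C/5% CO2, then pin-dosed with compounds in DMSO. Nonlytic luminescence from viable cells was read at each time point.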
For orientation: qHTS replaces the single test concentration by a dilution series.
Take `O=C(O)CCCCCCCCCC(=O)O`: the molecule was called inactive.

For `Cc1ccccc1C#N`, the call was inactive.

With `CC(=O)SCC(CC(=O)c1ccc(C)cc1)C(=O)O` (stereo unspecified), the result was inactive.

With `NCC1CCC(C(=O)Oc2ccc(CCC(=O)O)cc2)CC1` (stereo unspecified), the outcome was inactive.

On to `CCN1CCN(C(=O)N[C@@H](C(=O)N[C@@H]2C(=O)N3[C@@H]2SC(C)(C)[C@H]3C(=O)O)c2ccccc2)C(=O)C1=O`, for which the result was inactive.

On to `COc1cc(S(N)(=O)=O)cc(C(=O)O)c1OC`, for which the molecule was called inactive.

As for `C/C(=N\O)c1ccc(OCC(=O)N2CCCCC2)cc1`, the molecule was called inactive.

As to `CC(C)(C)C(=O)CC(=O)C(C)(C)C`, the result was inactive.

With `CC(=O)Oc1ccc(C(C)=O)cc1`, the molecule was classed as inactive.

For `NC[C@H]1O[C@H](O[C@H]2[C@H](O)[C@@H](O[C@H]3O[C@H](CO)[C@@H](O)[C@H](N)[C@H]3O)[C@H](N)C[C@@H]2N)[C@H](N)[C@@H](O)[C@@H]1O`, the activity change, negative = cytotoxic is 3.1% [at 15.8 µM] (inactive).

Turning to `CCCc1ncc(C(=O)O)s1`, the call was inactive.

On to `CCCCC(CC)CCC(CC(C)C)OS(=O)(=O)O` (stereo unspecified), for which the result was inactive.

For `O=C[C@@H](O)[C@H](O)[C@H](O)CO`, the call was inactive.

Regarding `COC(C)(C)CC(C)=O`, the molecule was classed as inactive.

Take `CC(C)(O)CCCC1=CCC(C=O)CC1` (stereo unspecified): the molecule was classed as inactive.

As for `O=S(=O)(O)c1ccc(Cl)cc1`, the call was inactive.

`CC(C)(C)OC=O`: the molecule was called inactive.

For `BrCCOc1ccccc1`, the molecule was called inactive.

Consider `CN(C)CCc1c[nH]c2ccc(C[C@H]3COC(=O)N3)cc12`, for which the molecule was called inactive.

With `CCCCCCCCCCCCCCCC(=O)OC`, the activity change, negative = cytotoxic is -7.62% [at 15.8 µM] (inactive).

On to `CC(C)CC(O)Cc1ccccc1` (stereo unspecified), for which the call was inactive.

Consider `CCCCCCC(O)CO` (stereo unspecified), for which the molecule was called inactive.

As for `CN1C(CCl)Nc2cc(Cl)c(S(N)(=O)=O)cc2S1(=O)=O` (stereo unspecified), the result was inactive.

Consider `CCCCNCC`, for which the outcome was inactive.

On to `CO/N=C(\C(=O)O)c1csc(NC(=O)CCl)n1`, for which the molecule was called inactive.

As to `O=C(CCBr)N1CCN(C(=O)CCBr)CC1`, the outcome was inactive.

Regarding `C[C@H]1COc2c(C3(N)CC3)c(F)cc3c(=O)c(C(=O)O)cn1c23`, the molecule was classed as inactive.

For the molecule `O=C(O)Cc1c(Cl)ccc(Cl)c1Cl`, the call was inactive.

`Cc1ccc(NC(N)=O)cc1`: the outcome was inactive.

In the case of `COC(=O)c1c(C)cc(O)c(C)c1O`, the molecule was classed as inactive.

`CN1CCN(C(=O)C2CCCCC2)CC1`: the result was inactive.

`Cc1nnc(C(=O)NC(C)(C)c2nc(C(=O)NCc3ccc(F)cc3)c(O)c(=O)n2C)o1`: the outcome was inactive.

`COC(=O)C(c1ccccc1Cl)N1CCc2sccc2C1` (stereo unspecified): the molecule was called inactive.

In the case of `C=CC(=O)OCCOCCOCC`, the result was inactive.

In the case of `CN(C)c1ccncc1`, the call was inactive.

Consider `CCCOc1ccc(C(=O)OCCN(CC)CC)cc1N`, for which the molecule was classed as inactive.

`COCCCOc1cc(C[C@@H](C[C@H](N)[C@@H](O)C[C@H](C(=O)NCC(C)(C)C(N)=O)C(C)C)C(C)C)ccc1OC`: the molecule was called inactive.

With `O=C1c2ccccc2C(=O)N1CO`, the call was inactive.
